Bioassay records deposited in PubChem by The Scripps Research Institute Molecular Screening Center.
hcDAF12 agonist: activators of H. contortus DAF-12 nuclear receptor; hit rate 1.4% among 370,000; AID 652067; HEK293 hcDAF-12 lit1-tk-luc reporter, luminescence; 0% DMSO, 100% Δ7-dafachronic acid; activation, % at 6.8 µM;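 active means activation above the mean of all tested compounds plus 3 SD, cut at about 5.5% in these data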;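 further: 100% = response to 3 µM Δ7-dafachronic acid high control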
DAX1 inh-1: NR0B1 (DAX1) inhibition; inhibition, % at 6.75 µM; hit rate 0.99% among 340,000; P51843; HEK293 Gal4-DAX1 luciferase reporter, luminescence;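 active means inhibition above the mean over all tested compounds plus 3 SD, cut at about 4.2% in these data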;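 further: 0% = DAX1-transfected cells with DMSO and 100% = empty-vector control cells with DMSO; inhibition shows as a rise in luminescence from relieved DAX1 repression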
DAX1 inh-2: DAX1 (NR0B1) inhibition, primary screen | AID 652010 | HEK293T StAR-luciferase reporter, SF-1/DAX-1 repression relief | inhibition, % at 6.8 µM | hit rate 1.1% among 370,000;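 active means inhibition above the mean over all tested compounds plus 3 SD, cut at about 3.6% in these data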;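 further: 0% = DAX-1 cells with DMSO and 100% = cells lacking DAX-1 with DMSO; higher inhibition means more luminescence from relief of DAX-1 repression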
hgDAF-12 ag: hgDAF-12 agonism, primary luciferase screen; HEK293 GAL4-hgDAF12 UAS-luciferase reporter, agonist luminescence; normalized to butyrate control; hit rate 1.8% among 370,000; activation, % at 6.8 µM;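 active means activation above a cutoff set at the mean of all screened compounds plus 3 SD, cut at about 10% in these data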;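 further: 0% = DMSO wells and 100% = sodium butyrate wells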
ssDAF12 agonist: activators of S. stercoralis DAF-12 nuclear receptor; hit rate 1% among 370,000; AID 652126; activation, % at 6.8 µM; HEK293 ssDAF-12/GRIP1 lit1-tk-luc reporter, luminescence; % of 3 µM dafachronic acid response;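 active means activation above the mean over all tested compounds plus 3 SD, cut at about 0.9% in these data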;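 further: 0% = DMSO-only wells and 100% = 3 µM delta7-dafachronic acid wells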
SMARCA2 activ: activators of SMARCA2 function. MG213 cells, MMTV-luciferase reporter, dexamethasone, overnight. activation, % at 9.1 µM. hit rate 1% among 370,000. AID 652017; in the data active means activation above about 7.8%;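 further: 0% = vehicle wells and 100% = reference activator wells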
DAX1 inh confirm: NR0B1 (human) inhibition, confirmation; shares compounds with DAX1 inh-2; HEK293T StAR-promoter luciferase reporter, SF-1/DAX-1 repression; inhibition, % at 6.8 µM; hit rate 87% among 2,400;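 active means inhibition above the average of every tested compound plus 3 SD, cut at about 3.8% in these data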;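 further: 0% = DAX-1 cells with DMSO and 100% = no DAX-1 control cells with DMSO; active compounds raise luminescence by relieving repression of the StAR reporter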
Target sequence (P51843 whole entry, looked up): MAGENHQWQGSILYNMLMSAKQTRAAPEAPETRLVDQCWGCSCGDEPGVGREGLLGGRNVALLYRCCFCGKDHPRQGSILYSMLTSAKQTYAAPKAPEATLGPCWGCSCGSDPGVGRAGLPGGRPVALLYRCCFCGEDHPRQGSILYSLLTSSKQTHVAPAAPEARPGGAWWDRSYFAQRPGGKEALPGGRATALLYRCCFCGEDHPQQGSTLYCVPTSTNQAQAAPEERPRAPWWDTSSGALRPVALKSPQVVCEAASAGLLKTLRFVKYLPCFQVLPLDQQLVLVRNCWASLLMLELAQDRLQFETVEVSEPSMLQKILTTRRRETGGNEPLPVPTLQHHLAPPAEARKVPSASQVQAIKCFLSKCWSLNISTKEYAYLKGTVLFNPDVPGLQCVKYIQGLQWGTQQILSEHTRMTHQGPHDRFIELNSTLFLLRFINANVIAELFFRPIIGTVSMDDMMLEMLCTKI
SF1 mutant ctr: counter-screen for DAX1 inhibitors: nonselective inhibitors with SF-1 AF2 mutant; HEK293 StAR-luciferase, luminescence; inhibition, % at 6.8 µM; AID 652136; shares compounds with DAX1 inh-2; hit rate 78% among 2,400;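 active means inhibition above the mean of all tested compounds plus 3 SD, cut at about 3% in these data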;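 further: 0% = DAX-1 transfected cells with DMSO and 100% = cells without DAX-1 with DMSO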
SMARCA2 conf: SMARCA2 activation, confirmation screen; shares compounds with SMARCA2 activ; hit rate 30% among 3,500; MG213 cells, MMTV-luciferase with dexamethasone, luminescence, overnight; MG213 cells expressing E1A, Rb sequestered; DMSO wells 0%, reference activator 100%; activation, % at 9.1 µM;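 active means activation above its plate's cutoff, the mean activation of tested wells plus 3 SD, cut at about 7.9% in these data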
GAL4-VP16 Luc: GAL4-VP16 reporter activation counter-screen | AID 686939 | HEK293 GAL4-VP16 pG5luc reporter, luciferase luminescence; scaled: DMSO wells 0%, SAHA wells 100% | shares compounds with SMARCA2 activ | activation, % at 9.1 µM | hit rate 41% among 3,500;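 active means activation above the solvent-only control well mean plus 3 SD, averaged across control plates, cut at about 5.2% in these data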
hgDAF12 conf: hgDAF-12 agonism, confirmation assay | shares compounds with hgDAF-12 ag | HEK293 GAL4-hgDAF12 luciferase reporter, agonist mode; percent of butyrate response | activation, % at 6.8 µM | hit rate 80% among 3,300 | AID 743050;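 active means mean activation over triplicate wells above the hit cutoff derived from the earlier primary screen, cut at about 11% in these data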;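 further: 0% = DMSO low control and 100% = 2 mM sodium butyrate high control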
LXRb DAF12 ctr: activates human LXR-beta, counter-screen for DAF-12 agonists | shares compounds with hgDAF-12 ag | HEK293 Gal4-LXR luciferase reporter, 24 h | activation, % at 6.8 µM | 3,300 tested, under 10 active | AID 743051;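 active means mean activation of the triplicate above a set limit carried over from the primary screen, none filed active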
Active calls of the source: *; . = no result shown. This is a sample that favours compounds with a hit; in the whole collection about 4.8% have one here.

SMILES	hcDAF12 agonist	DAX1 inh-1	DAX1 inh-2	hgDAF-12 ag	ssDAF12 agonist	SMARCA2 activ	DAX1 inh confirm	SF1 mutant ctr	hgDAF12 conf	LXRb DAF12 ctr	others
CCCCNC(=O)Nc1nc2ccccc2s1	3	8.8*	5.5*	15*	0	0	11*	4.8*	15*	1
NC(=O)CN1CCN(CCN2C(=O)c3cccc4cccc(c34)C2=O)CC1	0	1	0	3	0	1	.	.	.	.
CCNC(=S)/C(=C(/[O-])c1ccc([N+](=O)[O-])cc1)[n+]1ccccc1	0	2	1	0	-2	-2	.	.	.	.
Clc1ccc(-c2csc(NCC3CCCO3)n2)cc1 (configuration not stated)	5	.	5.1*	15*	0.9*	-1	7.8*	4.3*	13*	1
CCOC(=O)c1nn(-c2ccc(F)cc2)cc1O	5	1	2	10	-1	-1	.	.	.	.
C/C(=N/NC(=O)c1ccoc1C)c1cccc(NC(=O)C(F)(F)F)c1	3	2	6.0*	15*	1	7	6.3*	2	6	0
CC(/C=N/NC(=O)c1ccccn1)=C\c1ccco1	4	.	2	14*	1.2*	8.7*	.	.	11*	1	SMARCA2 conf=12*;GAL4-VP16 Luc=14*
COc1cc2ccccc2cc1C(=O)NCC(c1cccs1)N(C)C (configuration not stated)	6.4*	2	10*	15*	0	4	12*	7.1*	16*	1
C=CC[C@H]1c2ccccc2[C@H]2N3N=Cc4ccccc4[C@H]3[C@H](CCCC)C(=O)N2N1C(=O)c1ccccc1	2	.	-2	-1	-2	-3	.	.	.	.
COc1cccc2c1[C@H](/C=C/c1ccccc1)[C@@H]([C@H](O)COC(C)=O)OC2	-1	.	-1	-1	-2	-3	.	.	.	.
N#Cc1ccc(OCC(=O)OCC(=O)Nc2ccc(N3CCOCC3)cc2)cc1	0	1	2	0	-1	-1	.	.	.	.
C#CCNC(=O)C[C@H]1C[C@@]2(C(=O)OC)C(=C[C@H](C(C)(C)C)O[C@@H]2C)N(Cc2cccc3ccccc23)C1=O	-1	.	-1	3	-2	-4	.	.	.	.
COc1ccc(OC)c2nc(-c3ccc4c(c3)OCO4)ccc12	6.4*	5.7*	2	15*	1	8.6*	.	.	18*	1	SMARCA2 conf=8;GAL4-VP16 Luc=16*
O=C(CSC(=S)N1CCSCC1)c1ccccc1	4	1	5.0*	18*	1	5	12*	6.9*	19*	1
Cc1cccn2c(=O)c3cc(C(=O)NCCCOC(C)C)sc3nc12	1	2	0	-1	-1	0	.	.	.	.
